Data published in PubChem BioAssay AID504432 (National Center for Advancing Translational Sciences (NCATS), 2011).
Results filed as inconclusive are left out. Calls of active or inactive are those of the source. Calls follow the shape of the dose curve; as a rule, active = well fitted inhibition curve with a large enough effect; inconclusive = small, poorly fitted or top-dose-only effect, or another doubt; inactive = flat fitted curve, though single readings scatter.

Experiment: Confirmation Concentration-Response Assay for lipid storage modulators: for probe SAR round 2
Conditions: Drosophila S3 cells, BODIPY lipid droplet fluorescence, 18-24 h
Excerpt: NIH Molecular Libraries Probe Production Centers Network [MLPCN] NIH Chemical Genomics Center [NCGC] MLPCN Grant: 1 R03 MH085686-01 Assay Submitter (PI): Beller, Mathias; Max-Planck-Institut fur Biophysikalische Chemie NCGC Assay Overview: Storing lipids as a reservoir for energy or the anabolism of elementary metabolites is a common feature of probably all cells and is conserved from bacteria to humans. The universal cellular lipid storage organelle is the so-called lipid storage droplet (LD). Although ubiquitous, LDs share a simple structure composed of a hydrophobic core that harbors the storage lipids, which is shielded by a droplet-specific phospholipid monolayer to which proteins are attached. […]
We dispensed 4 uL of cells at 1.25 x 10^6 cells/mL into LoBase Aurora COC 1,536-well plates (black walled, clear bottom) with a bottle-valve solenoid-based dispenser (Aurora) to obtain 5,000 cells/well. […] Fluorescence was detected by excitation of the fluorophores with a 488-nm laser on an Acumen Explorer (TTP Lab Tech). […] Cells were detected using channel 3 (575- 640 nm) with 5-um width and 100-um depth filters. The ratio of the total intensity in PMT channel 1 over total intensity of channel 3 was also calculated. […]

Compound: CCC/C=C/C/C=C/C=C/C=N/NN=O
- Potency: 2810 nM (active)
